Data reported in the supplement of paper PMC6555819.

Experiments:
Assay in all cases: PBM binding z-score (relative to random genomic background probes); higher = stronger binding; sequences stand for … in GC…GCGATTGACAGCGTAGAATGAAGG
[1] = test system: RARb homodimer (NR concentration 270 nM)
Outline: (§1)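 Random background probes are the reference for binding z-scores. These scores derive from regression-normalized fluorescence on custom Agilent 4×180K protein-binding microarrays incubated 1 h with ligand-free nuclear receptor dimers. Binding was detected with antibodies against each partner (one per run).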

[2] = test system: RARg:RXRa (NR concentration 270 nM, RXRa partner concentration 90 nM)
Outline: as §1

[3] = test system: RARg homodimer (NR concentration 270 nM)
Outline: as §1

[4] = test system: RXRa DBDmut IVT, anti-RXR (DBD mutation: RXRa K156A/R161A, NR concentration 90 nM)
Outline: as §1

[5] = test system: RXRa homodimer (NR concentration 180 nM)
Outline: as §1

[6] = test system: THRa:RXRa (NR concentration 90 nM, RXRa partner concentration 90 nM)
Outline: as §1

[7] = test system: THRa homodimer (NR concentration 90 nM)
Outline: as §1

[8] = test system: VDR homodimer (NR concentration 270 nM)
Outline: as §1

Sequence | PBM binding z-score [1] | PBM binding z-score [2] | PBM binding z-score [3] | PBM binding z-score [4] | PBM binding z-score [5] | PBM binding z-score [6] | PBM binding z-score [7] | PBM binding z-score [8]
TCTCGGAGTACACGAAGGTCAGAGCTTTCCAGAG | 3.09 | 2.44 | 2.29 | 1.01 | 1.77 | 1.58 | -0.377 | 2.03
CGTCCAAGGTCAAAGGACAGTGAAGAGATGACGG | 4.02 | 5.79 | 6.52 | 3.52 | 5.67 | 3.76 | 1.95 | 2.37
TTATCAAGGTGAGCTGAGGTCGTTGATCCAACTC | 1.62 | 1.33 | 1.07 | 0.397 | 1.59 | 4.64 | 2.47 | 2.33
GCTAGTTGGTGAGTAAAAGGTCACACACCGGTCG | 4.97 | 4.87 | 4.37 | 0.235 | 5.35 | 3.48 | 1.6 | 1.57
TCTTCTAGATCAATAGAGGTTAAGAAAGTGCGCT | 1.17 | 1.06 | 0.808 | 0.902 | 1.4 | 1.96 | -0.514 | 0.255
TAGCATAGGTCATGGGCCAGTATACCACGCGAAC | 3.37 | 5.5 | 4.93 | 0.253 | 5.71 | 2.67 | -0.279 | 0.267
CCTCGGAGGACAACAGTAGGTCAGAGCTGCCAGA | 2.54 | 1.94 | 2.24 | 0.271 | 0.593 | 1.67 | 0.256 | -0.109
TCGAGTAGATTACCAATGGGGCATTCAGCTTTCT | -0.458 | -0.531 | -0.494 | 0.278 | -0.304 | -0.599 | -0.825 | -0.571
ATATGTAGGTTACATCCGGGTCATTCGGGCTATG | 2.99 | 3.7 | 2.26 | 1.22 | 3.01 | 3.69 | 2.36 | 3.19
TCAGACATGTGAAGGTAACTCAGGTACGCAGTCG | -0.326 | 0.309 | 0.138 | 1.17 | 0.749 | 0.981 | -0.032 | -0.167
AGAATGAGGTGATTAAGATCAGGGAATTGCGGTC | 0.255 | 0.185 | 0.285 | 0.136 | 0.381 | 1.53 | 0.417 | -0.688
CAGCCTAGATCAGGGCCAGTATAGGAGGAACGTT | -0.147 | -0.262 | -0.227 | -0.728 | -0.559 | -0.634 | -0.417 | -0.384
TCTGCTAGGTCAGTAGGTCAGCTAACGAGCTGCC | 3.94 | 4.77 | 4.67 | 0.677 | 2.36 | 1.93 | 0.157 | -0.0493
GCTGCTAGGTCAACAGATGGTCAGCTAAAGCTCG | 2.83 | 4.81 | 4.85 | 1.22 | 2.42 | 2.56 | 0.465 | 0.00157
AGTCAAAGTTCAGGACGAGGTAACGTAAAGCACG | 3.25 | 4.81 | 4.53 | 2.83 | 2.9 | 3.87 | 1.81 | 2.08
GCTTGTAGATTAAGGTTAAGAAAGACTAAGCTAA | 0.241 | 0.49 | 0.267 | 0.113 | 0.645 | 2.08 | 0.778 | -0.232
CGAACTAGGTCAAGGACAGGGAATCTCCGCACGC | 3.19 | 4.09 | 5.13 | 1.35 | 2.84 | 3.13 | 2.25 | 0.294
ACAGACAGGTGACGAAGGTAACTCAGGCTATCAT | 0.451 | 0.549 | 0.697 | -0.564 | 0.578 | 1.03 | 0.0235 | -0.374
CCGACTGGGGGAGAAAGGTTACCATACCATCCGG | 2.12 | 2.37 | 1.74 | -0.115 | 2.39 | 1.84 | 0.416 | 0.562
AGAACGAGTGCAATGAGTTGATAGCACGGGTGGC | -0.553 | 0.1 | -0.109 | 2.82 | 0.283 | -0.264 | -1.03 | 4.06
AGAACGAGGGCACGCTGAGTTGATGGCAGAGTAG | 1.37 | 2.06 | 2.33 | 1.76 | 1.53 | 1.89 | 0.0857 | 1.71
AAAATGAGGTTATTAAGATCAGGGAATTGCGGTC | 0.725 | 1.16 | 0.933 | 2.27 | 1.78 | 2.28 | 0.636 | 1.19
TCATATAGGTAATAGAGGTGAAAGTCGGCATCTA | 1.33 | 1.08 | 0.999 | 2.14 | 1.68 | 1.91 | 0.432 | 0.435
GCATATAGGTAATGCAAGGTGAAAGTCCGATTGT | 0.843 | 0.513 | 0.479 | 0.239 | 0.519 | 4.1 | 0.825 | -0.0965
CGTCAAAGTTCAACTAAGGTAAGGTAAAGCACGC | 3.92 | 5.8 | 6.23 | 4.39 | 4.88 | 5.19 | 1.95 | 3.59
AGAATGAGGTTACCAAACATCAGGGAAACGCTTG | 0.501 | 1.92 | 1.75 | 1.15 | 2.56 | 2.59 | 0.726 | 0.159
ATCGACAGGTCGAGGTGAGTATAGAGAAAGGGAA | 0.915 | 1.68 | 1.89 | -0.333 | 1.22 | 1.59 | 0.108 | 0.0129
CGAACTAGGTCATGGACAGGACAGTGAATAGTAA | 2.93 | 5.08 | 4.95 | 1.42 | 3.41 | 3.13 | 0.909 | 0.49
